Test results as given in ChEMBL document CHEMBL1961873, “Compounds: GSK PKIS; Assays: Nanosyn kinase panel” (2012).

target: Hepatocyte growth factor receptor (Homo sapiens) (UniProt P08581); conditions: at 0.1 µM
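Further: reported values are means of MET inhibition.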

Chain of Hepatocyte growth factor receptor (Homo sapiens) (P08581 whole entry): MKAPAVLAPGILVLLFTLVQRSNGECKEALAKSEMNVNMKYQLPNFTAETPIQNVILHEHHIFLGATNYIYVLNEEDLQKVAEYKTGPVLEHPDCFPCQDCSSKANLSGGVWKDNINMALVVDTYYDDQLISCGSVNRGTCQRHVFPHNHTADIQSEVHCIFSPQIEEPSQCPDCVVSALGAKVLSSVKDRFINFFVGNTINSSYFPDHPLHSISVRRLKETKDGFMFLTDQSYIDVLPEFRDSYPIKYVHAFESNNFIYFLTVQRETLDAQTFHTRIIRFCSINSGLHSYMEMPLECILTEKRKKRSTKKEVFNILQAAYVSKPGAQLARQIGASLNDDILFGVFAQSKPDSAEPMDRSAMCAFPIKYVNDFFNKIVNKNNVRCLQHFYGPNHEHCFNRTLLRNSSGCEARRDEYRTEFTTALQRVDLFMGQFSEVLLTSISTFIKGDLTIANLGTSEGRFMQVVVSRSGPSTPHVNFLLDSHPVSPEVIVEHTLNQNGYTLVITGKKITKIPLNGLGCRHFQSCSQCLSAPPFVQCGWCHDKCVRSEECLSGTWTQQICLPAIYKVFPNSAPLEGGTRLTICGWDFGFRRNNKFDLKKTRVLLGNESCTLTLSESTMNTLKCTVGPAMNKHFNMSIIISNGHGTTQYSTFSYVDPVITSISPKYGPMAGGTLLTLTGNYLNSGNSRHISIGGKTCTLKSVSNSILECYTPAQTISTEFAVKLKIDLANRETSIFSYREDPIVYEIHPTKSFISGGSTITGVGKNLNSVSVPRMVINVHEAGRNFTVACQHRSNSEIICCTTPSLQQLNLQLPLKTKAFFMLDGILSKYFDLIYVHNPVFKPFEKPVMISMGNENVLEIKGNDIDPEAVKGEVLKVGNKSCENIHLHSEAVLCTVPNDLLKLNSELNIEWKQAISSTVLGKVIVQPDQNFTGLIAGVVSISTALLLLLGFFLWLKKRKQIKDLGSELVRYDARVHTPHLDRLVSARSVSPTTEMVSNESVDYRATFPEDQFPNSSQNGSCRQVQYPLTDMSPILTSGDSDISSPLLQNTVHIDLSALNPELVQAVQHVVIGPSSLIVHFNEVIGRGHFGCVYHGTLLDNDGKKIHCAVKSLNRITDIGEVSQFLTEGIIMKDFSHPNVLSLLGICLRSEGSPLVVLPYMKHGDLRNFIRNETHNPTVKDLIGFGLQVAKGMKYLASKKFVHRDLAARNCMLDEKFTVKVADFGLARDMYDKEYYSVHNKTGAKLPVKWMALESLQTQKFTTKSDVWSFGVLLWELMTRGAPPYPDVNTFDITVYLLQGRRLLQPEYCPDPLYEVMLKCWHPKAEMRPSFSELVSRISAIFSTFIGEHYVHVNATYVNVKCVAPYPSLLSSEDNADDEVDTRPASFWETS

**Q.** For `CCS(=O)(=O)c1ccc(OC)c(Nc2ncc(-c3cccc(F)c3)o2)c1`, which inhibition is on record?
**A.** The inhibition was 6.73%.

**Q.** How did the inhibition turn out when `CC1(C)CC(n2cnc(-c3ccc(F)cc3)c2-c2ccnc(N)n2)CC(C)(C)N1` was run?
**A.** Its inhibition is -5.05%.

**Q.** For `Fc1ccc(Nc2nccc(-c3c(-c4ccc(C(F)(F)F)cc4)nn4ncccc34)n2)cc1F`, which inhibition is on record?
**A.** The inhibition was 4.74%.

**Q.** `CCOc1ccc2c(-c3ccnc(Nc4cc(OC)cc(C(F)(F)F)c4)n3)cnn2n1` was tested. Which inhibition did it give?
**A.** Its inhibition is 4.49%.

**Q.** For `CS(=O)(=O)CCNCc1ccoc1-c1ccc2ncnc(Nc3ccc(OCc4ccccc4)cc3)c2c1`, which inhibition is on record?
**A.** The inhibition was 3.02%.

**Q.** Which inhibition does the source give for `Cc1ccc(-c2cc3c(NC(=O)C4CC4)ncnc3o2)cc1` here?
**A.** Its inhibition is 4.71%.

**Q.** Which inhibition does the source give for `O=C(O[C@H]1CN[C@H](C#Cc2cc3ncnc(Nc4ccc(OCc5cccc(F)c5)c(Cl)c4)c3s2)C1)N1CCOCC1` here?
**A.** Its inhibition is 4.9%.

**Q.** For `COc1ccc(Nc2ncc(-c3ccccc3)o2)cc1OC`, which inhibition is on record?
**A.** Its inhibition is 2.78%.

**Q.** With `O=C(O[C@H]1CN[C@H](C#Cc2cc3ncnc(Nc4ccc5c(ccn5Cc5cc(F)ccc5F)c4)c3s2)C1)N1CCOCC1` as the compound, how does the inhibition read?
**A.** Its inhibition is 7.21%.

**Q.** Which inhibition does the source give for `Cc1c2ccc(N(C)c3ccnc(Nc4cccc(S(N)(=O)=O)c4)n3)cc2nn1C` here?
**A.** Its inhibition is 10.6%.

**Q.** For `OCCCNc1nccc(-c2c(-c3ccc(F)cc3)nn3cc(C(F)(F)F)ccc23)n1`, which inhibition is on record?
**A.** Its inhibition is 1.57%.

**Q.** `O=C(O[C@H]1CN[C@H](C#Cc2cc3ncnc(Nc4ccc5c(cnn5Cc5ccccc5)c4)c3s2)C1)N1CCOCC1` was tested. Which inhibition did it give?
**A.** Its inhibition is 5.14%.

**Q.** With `CCS(=O)(=O)c1ccc(OC)c(Nc2ncc(-c3cccc(C(C)=O)c3)o2)c1` as the compound, how does the inhibition read?
**A.** Its inhibition is 1.95%.

**Q.** With `CS(=O)(=O)CCNCc1ccc(-c2ccc3ncnc(Nc4ccc(OCc5ccccc5)cc4)c3c2)o1` as the compound, how does the inhibition read?
**A.** Its inhibition is -0.6%.

**Q.** How did the inhibition turn out when `Cn1c(-c2nonc2N)nc2cnccc21` was run?
**A.** The inhibition was 3.78%.
